Compound activity as filed in PubChem.
USP28 inh – human USP28 deubiquitinase inhibition; actives 3% (n = 47,000); inhibition, % at 25 µM; AID 1645857; purified USP28, Ub-rhodamine cleavage fluorescence, 30 min; Q96RU2
USP17 block – inhibitors of human USP17 deubiquitinase; actives 6.5% (n = 47,000); A8MUK1; inhibition, % at 50 µM; purified USP17, Ub-rhodamine cleavage fluorescence, 3 h; AID 1645855
USP10 block – human USP10 deubiquitinase inhibition; Q14694; purified USP10, Ub-rhodamine fluorescence, 60 min; inhibition, % at 20 µM; actives 1.1% (n = 47,000); AID 1645856
Target sequence (Q14694 whole entry, looked up): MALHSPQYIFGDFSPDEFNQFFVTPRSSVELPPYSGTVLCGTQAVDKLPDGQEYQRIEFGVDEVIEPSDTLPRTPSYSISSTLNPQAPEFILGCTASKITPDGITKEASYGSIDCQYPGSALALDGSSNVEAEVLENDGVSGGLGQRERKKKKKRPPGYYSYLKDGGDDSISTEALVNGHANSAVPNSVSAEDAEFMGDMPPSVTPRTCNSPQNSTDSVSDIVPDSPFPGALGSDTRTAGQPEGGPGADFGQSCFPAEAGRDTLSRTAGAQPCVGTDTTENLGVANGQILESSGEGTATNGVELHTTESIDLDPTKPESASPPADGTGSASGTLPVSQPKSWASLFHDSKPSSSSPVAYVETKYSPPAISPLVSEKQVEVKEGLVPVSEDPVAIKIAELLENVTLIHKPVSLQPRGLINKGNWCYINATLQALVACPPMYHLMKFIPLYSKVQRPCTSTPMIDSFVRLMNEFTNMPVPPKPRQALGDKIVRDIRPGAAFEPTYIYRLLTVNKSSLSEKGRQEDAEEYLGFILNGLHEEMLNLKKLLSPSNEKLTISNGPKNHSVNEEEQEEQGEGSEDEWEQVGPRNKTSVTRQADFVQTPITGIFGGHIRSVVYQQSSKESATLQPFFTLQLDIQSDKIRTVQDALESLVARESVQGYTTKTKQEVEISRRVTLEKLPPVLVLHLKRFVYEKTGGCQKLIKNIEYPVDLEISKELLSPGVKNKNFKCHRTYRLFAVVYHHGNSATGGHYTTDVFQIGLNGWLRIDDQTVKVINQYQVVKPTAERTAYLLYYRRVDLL
USP8 inh – blocks human USP8 ubiquitin-rhodamine cleavage. P40818. purified USP8, Ub-rhodamine cleavage fluorescence, 30 min. inhibition, % at 20 µM. actives 4.2% (n = 47,000)
USP30 block – blocks human USP30 ubiquitin-rhodamine cleavage. Q70CQ3. purified USP30, Ub-rhodamine cleavage fluorescence. inhibition, % at 25 µM. actives 5.3% (n = 47,000)
* hit, by the source's call; . = no result shown. Only some compounds are listed: those with a hit (about 13% of all), similar ones and a draw of the others. No stated cut-off is given here; in the data, active means inhibition above about 30%; inactive means the rest.

SMILES | USP28 inh | USP17 block | USP10 block | USP8 inh | USP30 block
COC(=O)C1CCN(Cc2cc(=O)oc3cc(OC)ccc23)CC1 | -1.1 | 0.5 | 1.5 | 7.5 | -0.1
O=C(Nc1ccc(Cl)cn1)c1ccn(COc2ccccc2)n1 | 11.8 | 14.7 | 2.2 | 16.6 | 15.8
O=C(c1c2c(N3CCCC3)ncnc2n2ccccc12)N1CCCC1 | -32.2 | 18.7 | -4.3 | 66.7* | -193.8
O=C(Nc1nnc(C2CC2)s1)c1ccc(OCC2CCCO2)cc1 (stereo not drawn) | -0.2 | 64.2* | 2.1 | 5.0 | -9.4
CCOC(=O)c1ccc2[nH]cc(C(C)=O)c(=O)c2c1 | . | -12.6 | -7.1 | -26.2 | .
CCc1ccc(OC)c(S(=O)(=O)Nc2ccc3c(c2)N(S(=O)(=O)CC)CCC3)c1 | 11.7 | 16.8 | 2.1 | 13.5 | -15.0
O=C(CC1CCCC1)N1CCCC(c2nn(CCOc3ccccc3)c3nccnc23)C1 (stereo not drawn) | 18.1 | 14.8 | 5.4 | 12.4 | 23.2
COc1ccc(-c2nn(-c3ccccc3)cc2/C=C(/C#N)c2ccccc2)cc1OC | -6.9 | -6.8 | 5.2 | 0.0 | -25.7
CCCCc1nc(SCC(=O)N2CCc3ccccc32)c2c(=O)n(C)c(=O)n(C)c2n1 | 1.4 | -1.7 | 1.5 | 9.1 | -54.3
COc1ccc(-c2nc(-c3cc4cc(OC)ccc4[nH]c3=O)no2)cc1 | -30.7 | -6.6 | -1.9 | 34.6* | -115.8
COc1cccc(C(=O)NCC(=O)Nc2nc3ccccc3[nH]2)c1 | 15.7 | 58.9* | 8.1 | 11.4 | 20.9
CC(=O)N1CC2(CCN(C(=O)C(C)(C)C)CC2)Nc2ccccc21 | -14.7 | 24.8 | 0.8 | 31.7* | -29.6
COc1ccc(CCn2cnc3c4ccccc4n(C)c3c2=O)cc1 | 5.7 | 12.3 | 0.2 | 2.3 | 19.0
O=C(COC(=O)c1nn(-c2ccccc2)c(=O)c2ccccc12)c1ccc2c(c1)OCCO2 | -10.6 | -5.7 | -7.9 | -17.0 | -12.1
Cc1cccc(C)c1NC(=O)C1(N(Cc2ccco2)C(=O)c2ccccc2F)CCCCC1 | 10.9 | 13.9 | 4.4 | 9.6 | 35.8*
COc1ccccc1CNC(=O)c1ccccc1-c1ccccc1 | -6.7 | 0.1 | -6.8 | -1.1 | -17.9
O=C(NC1CC1)c1ccc2c(=O)n(-c3ccc(F)cc3)cnc2c1 | -20.2 | 20.2 | -1.3 | 61.7* | -10.5
CC(=O)c1ccc(N2CCN(S(=O)(=O)c3cc4c(cc3C)NC(=O)CO4)CC2)cc1 | 31.8* | 15.1 | 8.2 | 28.7 | -21.3
NS(=O)(=O)c1ccc(NC(=O)c2sccc2Oc2ccc(F)cc2[N+](=O)[O-])cc1 | 32.3* | 54.9* | 5.0 | -3.8 | 60.8*
Cn1c2ccccc2c(=O)c2c(=O)n(-c3ccccc3)c(-c3ccc(Cl)cc3)nc21 | 16.0 | 19.2 | 3.2 | 26.9 | 27.4
CC(C)COc1ccc(C(=O)Oc2ccc(-n3cnnn3)cc2)cc1 | 4.7 | 7.7 | 2.6 | 37.5* | 16.7
COc1ccc(CCNCc2cc3c(C)nn(-c4ccc(Cl)cc4)c3[nH]c2=O)cc1OC | 8.5 | 28.9 | -1.0 | 78.0* | -33.5
CC(C)C[C@@H]1NC(=O)[C@H](CCCN)NC(=O)[C@H](C(C)C)NC(=O)[C@H](Cc2ccc(O)cc2)NC(=O)[C@H](CCC(N)=O)NC(=O)[C@H](CC(N)=O)NC(=O)[C@@H](Cc2ccccc2)NC(=O)[C@H](Cc2ccccc2)NC(=O)[C@@H]2CCCN2C(=O)[C@@H](Cc2ccccc2)NC1=O | 39.4* | 2.1 | -9.4 | -313.7 | -126.8
Cc1ccc(-c2cc(C(F)F)n3ncc(C(=O)N(C)Cc4cnn(C)c4C)c3n2)cc1 | -3.0 | -7.5 | -5.5 | 2.3 | -8.6
Cc1ccc(Cn2c(C(=O)Nc3cccnc3)cc3sccc32)cc1 | 8.4 | 42.5* | 3.1 | 43.1* | 22.1
SMILES | USP28 inh | USP17 block | USP10 block | USP8 inh | USP30 block
COc1ccc(CNC(=O)CN2C(=O)CC(c3ccccc3)=Nc3ccccc32)cc1 | -3.0 | 82.8* | 28.3 | 29.2 | 0.3
Fc1ccc(-c2nsc3c(N4CCCC4)ncnc23)cc1 | 2.4 | 32.0* | -1.5 | -0.4 | 19.0
O=C(NCc1ccc(F)cc1)c1noc2c1CCc1sccc1-2 | -17.2 | 0.5 | 3.5 | 0.9 | 18.6
CCc1ccccc1NC(=O)COC(=O)Cc1ccc(OC)cc1 | -1.1 | -0.1 | -0.9 | 0.0 | 8.6
CC(C)(C)c1cc(C(=O)N2C[C@@H]3OCC(=O)N(CCc4ccccc4)[C@H]3C2)n[nH]1 | -0.1 | 0.6 | -0.8 | 1.3 | 30.9*
O=C(Cn1c(=O)[nH]c2ccccc2c1=O)N1CCN(c2ccccc2F)CC1 | 12.9 | 23.7 | 1.1 | 18.4 | 31.9*
COc1cc2ccccc2cc1C(=O)Nc1cccc(C)c1C | . | 56.9* | 4.2 | 6.4 | .
O=C(NC1CC1)c1ccc(-c2ccc(N3CCCC3)nn2)cc1 | 2.1 | 6.0 | 3.0 | -6.7 | 16.6
COc1ccccc1-c1noc2ncnc(NCCCN3CCCC(C)C3)c12 (stereo not drawn) | -7.2 | -2.4 | 0.6 | 1.7 | -3.0
COc1cc(NC(=O)c2cccnc2)ccc1NC(=O)c1cc2ccccc2o1 | -19.4 | 39.0* | -2.9 | -1.3 | -54.3
COc1cccc(CN2CCCN(CC(=O)Nc3ccccc3)S2(=O)=O)c1 | 25.0 | 4.0 | 0.3 | 2.8 | 19.5
CCc1nc(-c2ccc(C)c(S(=O)(=O)NCC(C)c3ccccc3)c2)no1 (stereo not drawn) | 6.2 | -1.8 | 11.6 | 5.8 | 8.2
O=C(NCc1ccc(F)cc1)Nc1ccc(-c2nnc(-c3ccccc3)o2)cc1 | . | 71.8* | 5.3 | 4.0 | .
O=C(NCc1ccccc1)c1ccc2c(=O)n(-c3ccccc3)c(=O)[nH]c2c1 | 16.9 | 66.2* | 16.9 | 12.8 | 21.4
CC1=C(c2ccc(C)c(C)c2)S(=O)(=O)NC1=NCC(=O)NCCCc1ccccc1 | 3.6 | 50.5* | 6.9 | -199.7 | 29.7
Cc1cc(N2CCN(c3ncccn3)CC2)nc2ccc(NC(=O)c3cccnc3)cc12 | 20.8 | 34.7* | -6.3 | 0.5 | 16.4
COc1ccccc1CNC(=O)c1ccc2ncsc2c1 | 11.7 | 6.3 | 3.9 | 19.5 | 23.3
Cc1oc(CNC(=O)Cc2cccc(F)c2)nc1C(=O)N1CCC(C)CC1 | -12.7 | -34.2 | -3.9 | -2.8 | -8.0
COc1ccc(C(=O)Nc2nc(-c3ccc4c(c3)NC(=O)CO4)c(C)s2)cc1OC | -4.4 | 57.7* | -3.5 | 4.7 | 6.2
Oc1cc(OCCN2CCCCC2)ccc1-c1[nH]ncc1-c1ccccc1 | 3.2 | 14.7 | -0.2 | 66.4* | -4.8
COc1ccccc1CNC(=O)CCC(=O)Nc1ccc2nc(N3CCC(C)CC3)cc(C)c2c1 | 4.5 | 31.9* | -4.4 | 17.5 | -12.1
O=C(CCCc1c[nH]c2ccccc12)Nc1ccc2c(c1)OCCO2 | 74.7* | -35.2 | 2.0 | 6.5 | -20.0
CCc1ccc(OC(C)C(=O)Nc2ccc3nsnc3c2)cc1 (stereo not drawn) | 21.1 | 25.5 | 3.3 | 66.3* | 6.4
COc1cccc(CNC(=O)Cc2cccc3ccccc23)c1 | -0.4 | 7.2 | -3.3 | 13.9 | -55.0
